# Test results: paper PMC6602471
# Whole data set: some 1,300 sequences, median “log fluorescence intensity” near 8.9, cut for the highest 2% near 13. Only a selection was taken, and the highest values are over-represented in it overall.
# Molecular target: T1, ELK1 (Homo sapiens, UniProt P19419 1-428)
# T1 sequence: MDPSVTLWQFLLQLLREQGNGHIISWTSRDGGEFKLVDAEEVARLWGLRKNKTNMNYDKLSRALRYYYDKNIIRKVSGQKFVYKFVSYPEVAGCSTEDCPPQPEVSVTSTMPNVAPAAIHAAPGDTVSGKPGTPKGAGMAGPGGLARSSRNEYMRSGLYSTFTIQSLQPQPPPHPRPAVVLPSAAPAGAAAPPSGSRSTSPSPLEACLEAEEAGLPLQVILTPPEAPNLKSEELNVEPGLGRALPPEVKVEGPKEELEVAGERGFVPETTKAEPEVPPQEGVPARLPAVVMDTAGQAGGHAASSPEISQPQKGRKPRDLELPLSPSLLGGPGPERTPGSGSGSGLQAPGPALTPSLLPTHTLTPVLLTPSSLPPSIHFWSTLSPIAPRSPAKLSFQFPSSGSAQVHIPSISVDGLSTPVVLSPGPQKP
# Test: custom PBM; custom protein-binding microarray; buffer, salt, pH and temperature not stated; high values mean tight binding
# Conditions: dsDNA, one strand shown
row,Sequence,binding signal
1,GCTGCTGGGGTGCATACCCCACCGGATGTGACCCCGGTCTTGATTCGCTTGACGCTGCTG,9.94 log fluorescence intensity
2,TACTGACTTATATATGCGAATGCACATGAATAGAACGTCTTGATTCGCTTGACGCTGCTG,8.92 log fluorescence intensity
3,CACAATTTTTACAGTAATTTAGCACGCGTAACTCCTGTCTTGATTCGCTTGACGCTGCTG,8.93 log fluorescence intensity
4,TACTAACTTATATATGCGAATGCACATGAATAGACCGTCTTGATTCGCTTGACGCTGCTG,8.93 log fluorescence intensity
5,TAAAGGGAAGACGGTTGTGGTAGTTCCGCGTATTAAGTCTTGATTCGCTTGACGCTGCTG,9.44 log fluorescence intensity
6,CTGGGACATGACCCAACTCTGCCACGTGGGTCGTTTGTCTTGATTCGCTTGACGCTGCTG,8.96 log fluorescence intensity
7,CTGGGATTTGACCCAACTCTGCCACGTGGGTCGTTTGTCTTGATTCGCTTGACGCTGCTG,9.02 log fluorescence intensity
8,TAAAGGGAAGACGGTCGTGGTAGTTCCGGGTATTAAGTCTTGATTCGCTTGACGCTGCTG,11.3 log fluorescence intensity
9,CGGAAGTGTTGTAAACGTCGGATATCCGGTTCTTCTGTCTTGATTCGCTTGACGCTGCTG,12 log fluorescence intensity
10,TAGAGGGAAGACGGTTGTGGTAGTTCCGGGTATTAAGTCTTGATTCGCTTGACGCTGCTG,11.2 log fluorescence intensity
11,CGGACGTGTCGTAAACGTCGGATATCCGGTTCTTCTGTCTTGATTCGCTTGACGCTGCTG,12.2 log fluorescence intensity
12,CGAAAGTGTCGTAAACGTCGGATATCCGGTTCTTCTGTCTTGATTCGCTTGACGCTGCTG,12.5 log fluorescence intensity
13,TCCGGCTATCAGCTCCACCCACTTCAGGCCTTGTAGGTCTTGATTCGCTTGACGCTGCTG,9.1 log fluorescence intensity
14,TAAGGGGAAGACGGTTGTGGTAGTTCCGGGTATTAAGTCTTGATTCGCTTGACGCTGCTG,11.3 log fluorescence intensity
15,GCTGCTGCGTTGCATACCCCACCGGATGTGACCCCGGTCTTGATTCGCTTGACGCTGCTG,10.1 log fluorescence intensity
16,CGGAAGTGTCGTAAACGTCAGATATCCGGTTCTTCTGTCTTGATTCGCTTGACGCTGCTG,11.2 log fluorescence intensity
17,TAAAGGGAAGACGGTTGTGGTGGTTCCGGGTATTAAGTCTTGATTCGCTTGACGCTGCTG,11.1 log fluorescence intensity
18,TCCGGCTCCCAGCTCCACCCACTTCAGGCCTTGTAGGTCTTGATTCGCTTGACGCTGCTG,8.92 log fluorescence intensity
19,GGAAAAAGGCCCAGGGTAACACCGCAAGTGGGCTTAGTCTTGATTCGCTTGACGCTGCTG,8.91 log fluorescence intensity
20,CGGAAGTGTCGTAAACGTAGGATATCCGGTTCTTCTGTCTTGATTCGCTTGACGCTGCTG,11.8 log fluorescence intensity
21,GGAAAAAGCCCCAGGGTAACACCGGAAGTGGGCTTAGTCTTGATTCGCTTGACGCTGCTG,10.8 log fluorescence intensity
22,CAGCAGAGGACTTCTTCCCTGAAGCAATTGATAACCGTCTTGATTCGCTTGACGCTGCTG,8.97 log fluorescence intensity
23,CTGAAGTGTCGTAAACGTCGGATATCCGGTTCTTCTGTCTTGATTCGCTTGACGCTGCTG,12.3 log fluorescence intensity
24,GTGTATAGGATCCCATCCAACACACGTGTTCAAATGGTCTTGATTCGCTTGACGCTGCTG,8.97 log fluorescence intensity
25,CACAATATTTACAGTAATGTAGCACGCGTAACTCCTGTCTTGATTCGCTTGACGCTGCTG,8.95 log fluorescence intensity
26,TACTGACTTATATATGCTAATGCACATGAATAGACCGTCTTGATTCGCTTGACGCTGCTG,8.92 log fluorescence intensity

row,Sequence,binding signal
1,TGTCGGGCAAGGGAATGTAGATCACGTGAATGAAAAGTCTTGATTCGCTTGACGCTGCTG,9.09 log fluorescence intensity
2,TCCGGCTACCAGTTCCACCCACTTCAGGCCTTGTAGGTCTTGATTCGCTTGACGCTGCTG,9.18 log fluorescence intensity
3,CAGCATAGGACTTCTTCCCTGAAGCAAGTGATAACCGTCTTGATTCGCTTGACGCTGCTG,8.97 log fluorescence intensity
4,GCTCCTGCGGTGCATACCCCACCGGATGTGACCCCGGTCTTGATTCGCTTGACGCTGCTG,10.3 log fluorescence intensity
5,GGAAAGAGGCCCAGGGTAACACCGGAAGTGGGCTTAGTCTTGATTCGCTTGACGCTGCTG,10.8 log fluorescence intensity
6,GGAAAAAGGCCCAGGGTAACACCGGAATTGGGCTTAGTCTTGATTCGCTTGACGCTGCTG,9.46 log fluorescence intensity
7,GTGTATAGGATCCCATTCAACACACGTGTTAAAATGGTCTTGATTCGCTTGACGCTGCTG,8.9 log fluorescence intensity
8,TAAAGGGAAGACGGATGTGGTAGTTCCGGGTATTAAGTCTTGATTCGCTTGACGCTGCTG,12.6 log fluorescence intensity
9,GGGAAGTGTCGTAAACGTCGGATATCCGGTTCTTCTGTCTTGATTCGCTTGACGCTGCTG,12.6 log fluorescence intensity
10,CGGAAGTGTCGTAAAAGTCGGATATCCGGTTCTTCTGTCTTGATTCGCTTGACGCTGCTG,12.5 log fluorescence intensity
11,CAGCATAGGACTTCTTCCCTGAAGAAATTGATAACCGTCTTGATTCGCTTGACGCTGCTG,8.96 log fluorescence intensity
12,CAGCATAGGACTTCTTCCCTGAAGCAATTGATAACTGTCTTGATTCGCTTGACGCTGCTG,8.96 log fluorescence intensity
13,GATTAATTTCCGCCCTTATTCGCACGTGCCATAACAGTCTTGATTCGCTTGACGCTGCTG,12.5 log fluorescence intensity
14,GGAAAAAGACCCAGGGTAACACCGGAAGTGGGCTTAGTCTTGATTCGCTTGACGCTGCTG,11 log fluorescence intensity
15,CGGAAGTGTCGTAAACGTCGGATATCCGGTCCTTCTGTCTTGATTCGCTTGACGCTGCTG,12.6 log fluorescence intensity
16,CGGAAGTGTCGTAAACGTGGGATATCCGGTTCTTCTGTCTTGATTCGCTTGACGCTGCTG,11.4 log fluorescence intensity
17,CGGAAGTGTCGTCAACGTCGGATATCCGGTTCTTCTGTCTTGATTCGCTTGACGCTGCTG,12.6 log fluorescence intensity
18,TGTCGGGTAAGGAAATGTAGATCACGTGAATGAAAAGTCTTGATTCGCTTGACGCTGCTG,8.91 log fluorescence intensity
19,CGGAAGTCTCGTAAACGTCGGATATCCGGTTCTTCTGTCTTGATTCGCTTGACGCTGCTG,12 log fluorescence intensity
20,TGTCGGGTAAGGGAATGTACATCACGTGAATGAAAAGTCTTGATTCGCTTGACGCTGCTG,8.92 log fluorescence intensity
21,CTGGGACTTGATCCAACTCTGCCACGTGGGTCGTTTGTCTTGATTCGCTTGACGCTGCTG,8.95 log fluorescence intensity
22,GTGTATGGGATCCCATCCAACACACGTGTTAAAATGGTCTTGATTCGCTTGACGCTGCTG,9.12 log fluorescence intensity
23,TACTGACTTTTATATGCGAATGCACATGAATAGACCGTCTTGATTCGCTTGACGCTGCTG,8.97 log fluorescence intensity
24,GGAAAAAGGCACAGGGTAACACCGGAAGTGGGCTTAGTCTTGATTCGCTTGACGCTGCTG,11 log fluorescence intensity
25,CTGGGACTTGGCCCAACTCTGCCACGTGGGTCGTTTGTCTTGATTCGCTTGACGCTGCTG,8.95 log fluorescence intensity
26,TAAAGGGAAGACGGTTGTGGTAGTTCCGGGAATTAAGTCTTGATTCGCTTGACGCTGCTG,11.2 log fluorescence intensity
